HepG2 viability – counter-screen for TGF-b inhibitors: cytotoxicity in HepG2 cells. HepG2 CAGA-GFP viability, ATP luminescence, 18 h. Potency, µM (top dose mostly 46.1 µM), for the others: at the top dose activity change, negative = cytotoxicity, usual class: cytotoxic. 410,000 tested, 0.76% active; also: potency is read from the fitted curve at half-maximal effect
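HepG2 CAGA-GFP cells (1000/well, DMEM with 1% FBS) received compound, then TGF-beta at 500 pg/mL final, and were incubated 18 hours at 37 degrees C. Viability was read by CellTiter-Glo luminescence. Media-only wells were set as complete cell-killing and DMSO as no toxicity.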
IL1B secr inh – inhibitors of inflammasome signaling (IL-1 beta secretion); THP-1 LPS/ATP IL-1B secretion, AlphaLISA, 16 h; stronger effect = lower value; activity change, % at 57.5 µM; 360,000 tested, 4.7% active; in the data active = activity change below about -50%; inconclusive = mostly about -30% to -49%; also: % is scaled to controls: 0 for no effect and ±100 for the full control effect
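THP-1 cells pretreated 1 hr with compounds (up to 57.5 uM final), then stimulated with LPS (250 ng/mL final) plus ATP (1.25 mM final); secreted IL-1B measured by AlphaLISA after 16 hr, decreased signal indicating inhibition.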
TGFb inhibitor – inhibitors of TGF-b signaling | HepG2 CAGA-GFP TGF-b/SMAD3 reporter, GFP fluorescence, 18 h; TGF-beta stimulated, 500 pg/mL final | Potency, µM (highest dose often 46.1 µM), inactives show at the highest dose activity, negative = inhibition, actives largely listed as inhibitors | 410,000 tested, 1.2% active | AID 588855; also: potency is read from the fitted curve at half-maximal effect; % is scaled to controls: 0 for no effect and ±100 for the full control effect; nearly all actives have a fitted effect of over 65% in size
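Using HEPG2 CAGA-GFP reporter cells at 1000 cells/well, we pinned test compounds, stimulated with recombinant TGF-beta (500 pg/mL final) and measured total well GFP after 18 h.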
TDP1 inh – TDP1 (human) enzyme inhibition; Q9NUW8; recombinant TDP1, AlphaScreen DNA substrate cleavage; Potency, µM (doses to about 130 µM), for inactives: at the top dose activity change, negative = inhibition, most hits filed as inhibitors; 350,000 tested, 0.28% active; AID 485290; also: potency is read from the fitted curve at half-maximal effect; % is scaled to controls: 0 for no effect and ±100 for the full control effect; nearly all actives have a fitted effect of over 40% in size
Target sequence (Q9NUW8 whole entry, looked up): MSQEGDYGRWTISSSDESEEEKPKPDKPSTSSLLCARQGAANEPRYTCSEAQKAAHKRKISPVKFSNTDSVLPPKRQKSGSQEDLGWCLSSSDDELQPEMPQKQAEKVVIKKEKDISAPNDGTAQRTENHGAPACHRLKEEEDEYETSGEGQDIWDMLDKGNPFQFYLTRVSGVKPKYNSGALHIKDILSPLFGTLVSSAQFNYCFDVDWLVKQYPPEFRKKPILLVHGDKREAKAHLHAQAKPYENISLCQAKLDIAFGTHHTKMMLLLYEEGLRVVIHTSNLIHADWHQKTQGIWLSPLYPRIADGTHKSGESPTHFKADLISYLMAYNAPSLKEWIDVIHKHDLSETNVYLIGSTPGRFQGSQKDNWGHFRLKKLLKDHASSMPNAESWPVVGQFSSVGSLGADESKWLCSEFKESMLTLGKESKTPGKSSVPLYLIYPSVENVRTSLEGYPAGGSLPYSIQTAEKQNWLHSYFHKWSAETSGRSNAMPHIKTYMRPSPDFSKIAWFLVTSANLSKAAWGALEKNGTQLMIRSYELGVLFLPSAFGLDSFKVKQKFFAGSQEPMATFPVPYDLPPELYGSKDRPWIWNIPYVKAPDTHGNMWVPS
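Recombinant human Tdp1 (E. coli-expressed, 1 nM final) preincubated with compounds 15 min at room temperature, then 5'-biotin/3'-phosphotyrosine-FITC DNA substrate (15 nM final) added for 5 min. AlphaScreen beads (10 ug/ml final) added 10 min; cleavage lowers signal.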
TDP1 cell CPT – DT40-hTDP1 cell growth loss with CPT; chicken DT40 Tdp1-/-;hTDP1 cells + 20 nM CPT, ATP luminescence, 48 h; Potency, µM (titrated, usually from 46.2 µM), inactives show at the highest dose activity change, negative = growth inhibition, actives largely listed as inhibitors; 420,000 tested, 12% active; AID 686979; also: potency is read from the fitted curve at half-maximal effect; % is scaled to controls: 0 for no effect and ±100 for the full control effect; nearly all actives have a fitted effect of over 55% in size
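Chicken DT40 Tdp1-/- cells complemented with human TDP1, 400 cells/well, exposed to compounds plus 20 nM camptothecin for at least 48 h at 37 C; viability read as ATP content by CellTiter-Glo luminescence.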
DT40 TDP1 no CPT – qHTS for Inhibitors of human tyrosyl-DNA phosphodiesterase 1 (TDP1): qHTS in cells in absence of CPT; DT40 Tdp1-/- hTDP1 cells, no CPT, ATP luminescence, 48 h; Potency, µM (titrated, usually from 46.2 µM), inactives show at the highest dose activity change, negative = growth inhibition, actives largely listed as inhibitors; 420,000 tested, 15% active; AID 686978, 2013; also: potency is read from the fitted curve at half-maximal effect; % is scaled to controls: 0 for no effect and ±100 for the full control effect; nearly all actives have a fitted effect of over 55% in size
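No-CPT arm: Tdp1-/-;hTDP1 DT40 cells (400/well) plus compounds, incubated ≥48 hr at 37 °C. Readout CellTiter-Glo luminescence.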
An asterisk follows results filed as active; ? = inconclusive; . = no result given; [ ] = remark or other dose. Most compounds without a hit are left out; they make up all but 18% or so of the library. Unless noted, calls follow the shape of the dose curve; as a rule, active = well fitted curve in the direction sought with a large enough effect; inconclusive = small, poorly fitted or top-dose-only effect, or another doubt; inactive = no such curve, though single readings can be large; an effect the other way counts as inactive or inconclusive.

SMILES	HepG2 viability	IL1B secr inh	TGFb inhibitor	TDP1 inh	TDP1 cell CPT	DT40 TDP1 no CPT
Nn1c(SCC(=O)Nc2ccc3c(c2)OCO3)nnc1-c1ccccc1	6%	-4	-17%	-1%	-9%	1%
COc1ccccc1N1CCN(C(=O)C2CCN(S(=O)(=O)c3ccc(F)cc3)CC2)CC1	4%	17	0%	5%	-15%	?
COc1ccc(-c2nc3sc(CCNC(=O)c4ccco4)c(C)n3n2)cc1	-23%	.	-9%	3%	?	13µM*
CCCN1C(=O)/C(=C/c2ccc(C)o2)SC1=Nc1ccc(OCC)cc1	-7%	-10	-1%	9%	?	?
O=Cc1cccc(OCc2cccc3ccccc23)c1	-1%	?	-1%	.	4.1µM*	2.6µM*
COc1cc2c(cc1OC)-c1nnc(-c3cccs3)n1C1(CCCC1)C2	-2%	2	-4%	0%	21µM*	21µM*
COc1cccc(-c2nccc(N(C)Cc3ccco3)n2)c1	.	.	.	.	-6%	-17%
COc1ccc(N2C(=O)CC(Sc3nc4ccccc4s3)C2=O)cc1OC (stereo not drawn)	-30%	47	-3%	9%	4.6µM*	2.9µM*
CCC(C)CCN1C(N(C)C)=NC[C@@H]1C (stereo partly drawn)	2%	28	-1%	-4%	5%	8%
COc1ccc(-c2nc(CSCC(=O)NC3CCN(Cc4ccccc4)CC3)c(C)o2)cc1OC	-20%	-7	-27%	2%	?	?
CCN(Cc1ccc(C#CCCO)cc1)CC1CCCN(CCc2cccc(OC)c2)C1 (stereo not drawn)	-53%	-6	?	.	?	21µM*
O=C1N/C(=C/c2ccsc2)C(=O)N1c1ccccc1	-9%	-54*	0%	6%	-1%	13%
O=C(Cc1csc(NC(=O)Nc2cccc(Cl)c2)n1)NCc1cccnc1	-30%	?	0%	3%	-23%	?
O=C1NC[C@H](CCCCN2C[C@@H](Cc3ccccc3)N(Cc3ccccc3)C(=O)C2=O)N(CCC2CCCCC2)C1=O	.	?	.	.	-4%	?
COCCNc1nc(NCCN2CCNC2=O)c2sc(-c3ccccc3)cc2n1	-67%	.	-9%	.	26µM*	21µM*
CC(=O)c1cc(C)c(OC(=O)c2ccccc2)c(C)c1	5%	48	0%	.	?	?
COc1ccc(C(=O)C(=NNc2ccccc2)c2ccc(OC)cc2)cc1	-7%	-55*	22%	.	?	?
CN1CCN(c2ncc3nc(-c4ccccc4)c(=O)n(CCC#N)c3n2)CC1	.	.	.	.	?	16µM*
O=C(C[C@H]1CC[C@@H]2[C@H](COC[C@@H](O)CN2Cc2ccc(Cl)cc2)O1)NCCc1ccccc1	.	-11	.	.	-28%	?
Cc1ccc2[nH]c(=O)c(CN(Cc3ccccc3Cl)C(=O)N3CCOCC3)cc2c1	-25%	?	13%	10%	?	21µM*
CN1CCC(OC(c2ccccc2)c2ccc(Cl)cc2)C1 (stereo not drawn)	-39%	.	-9%	.	?	21µM*
Cc1ccc(C)c(NS(=O)(=O)c2ccc(OCC(=O)NCc3ccco3)cc2)c1	-7%	9	0%	8%	?	23µM*
CSc1nc(O)c(/C=C2\C=Nc3ccccc32)[nH]1	-24%	-13	?	8%	?	?
COC(=O)c1ccc(CSc2ccc3nnc(-c4ccc(OC)cc4)n3n2)o1	.	.	.	-3%	.	.
CC(=O)NC(=S)Nc1ccc(NC(=O)COc2ccc(Cl)cc2Cl)cc1	-52%	?	-28%	2%	?	6.5µM*
SMILES	HepG2 viability	IL1B secr inh	TGFb inhibitor	TDP1 inh	TDP1 cell CPT	DT40 TDP1 no CPT
C/C(=N\Nc1ccc(S(=O)(=O)N2CCCCC2)cn1)c1ccc(O)cc1	-16%	0	-18%	5%	?	15µM*
CC(=O)OC1CC(C)(C)N(OC(=O)c2ccccc2)C(C)(C)C1	-34%	-26	-9%	-5%	?	21µM*
Nc1cccc(CCc2nc3cc4ccccc4cc3[nH]2)c1	-20%	?	?	3%	3.3µM*	4.1µM*
COc1cccc(CNC(=O)c2c(OC)cc(=O)n3c2CCN(C(=O)c2ccc(C)s2)CC3)c1	.	.	.	.	10%	-2%
CC(=O)c1cccc(NC(=O)C(C)OC(=O)CCN=C2NS(=O)(=O)c3ccccc32)c1 (stereo not drawn)	3%	9	20%	.	-27%	0%
CS(=O)(=O)c1ccc(Cl)c(NC(=O)CSc2nc3ccccc3c(=O)n2Cc2ccco2)c1	24%	-2	20%	-1%[0.505 µM]	-29%	?
Cc1cc2ncn(-c3ncccc3[N+](=O)[O-])c2cc1C	5%	23	6%	15%	-2%	-8%
CCn1c(=N)n(CC(=O)c2cccc([N+](=O)[O-])c2)c2ccccc21	-18%	-27	-11%	3%	?	21µM*
COc1ccc(CNC(=O)[C@H](C)N2C(=O)N3CCc4c([nH]c5ccccc45)[C@@]3(C)C2=O)cc1OC	-40%	25	-3%	.	2.6µM*	4.1µM*
CC1=C(C(=O)OC2CCCCC2)C(c2ccccc2Br)NC(=O)N1 (stereo not drawn)	10%	0	?	.	?	?
CCC(C)N1CC(=O)N2C(c3ccc(OC)cc3OC)c3[nH]c4ccccc4c3C[C@H]2C1=O (stereo partly drawn)	-6%	-16	-12%	.	-12%	?
O=C(CN(Cc1ccc(F)cc1)C(=O)C1CSC(=O)C1)NC1CCCCC1 (stereo not drawn)	4%	8	-16%	1%	-1%	-15%
CC(=O)Nc1ccc(C2=CC(=O)C[C@H](c3ccc4c(c3)OCO4)C2)cc1	0%	?	0%	5%	?	?
Cc1ccc(-c2onc(C)c2C)cc1S(=O)(=O)N1CC(C)Oc2ccccc21 (stereo not drawn)	-36%	25	?	1%	?	?
COc1ccc(CSC(=N)N)cc1[N+](=O)[O-]	-11%	-60*	8%	2%	23µM*	23µM*
Cn1c(-c2ccc([N+](=O)[O-])cc2)nc2ccccc21	-22%	-18	-4%	0%	12%	-20%
